From PubChem BioAssay (Tox21) come the findings set out here.

Inconclusive results are not listed. Active and inactive are the calls of the source. Unless noted, the call rests on the fitted dose curve; in most records, active means well fitted curve in the direction sought with a large enough effect in the repeat runs; inconclusive means weak or mixed curves; inactive means no such curve, though single readings can be large; an effect the other way counts as inactive or inconclusive.

Assay [1] in a line: qHTS assay to identify small molecule antagonists of the thyroid receptor (TR) signaling pathway - cell viability counter screen (AID 743064). Further: nearly all actives have a fitted effect of over 50% in size. Further: potency means the concentration at half of the fitted maximal effect. In outline:
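GH3.TRE-Luc rat pituitary cells dosed after 4 hr plating, co-stimulated with T3 at 1 nM final, incubated 23.5 h at 37 C. Viability measured in the same wells by CellTiter-Fluor fluorescence after 30 min further at 37 C.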

Assay [2] in a line: qHTS assay to identify small molecule antagonists of the thyroid receptor (TR) signaling pathway (AID 743065). Further: nearly all actives have a fitted effect of over 55% in size. Further: potency means the concentration at half of the fitted maximal effect. In outline: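 GH3.TRE-Luc rat pituitary cells (two TREs driving luciferase) were dosed with compound, then stimulated with 1 nM T3 (final) for 23.5 h at 37 C. ONE-Glo luminescence was the read-out, with CellTiter-Fluor fluorescence as the cytotoxicity counter-screen.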

In assay [3] the test system is thyroid hormone receptor (rat, GH3 cells). Briefly: qHTS assay to identify small molecule agonists of the thyroid receptor (TR) signaling pathway (AID 743066; calls by dose curve). A general note: Quantitative high-throughput screening tests each substance at several concentrations.
The target of assay [4] is Estrogen receptor (Homo sapiens) (UniProt P03372). Briefly: qHTS assay to identify small molecule antagonists of the estrogen receptor alpha (ER-alpha) signaling pathway (AID 743069; active means well fitted curve in the direction sought with a large enough effect in the signal ratio in the repeat runs, not every such curve was filed as active; the % refers to the signal ratio). In outline:
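Beta-lactamase FRET fluorescence is read after 2 hr at room temperature with LiveBLAzer B/G substrate. Before that, ER-alpha-bla HEK293 cells sit 4 hr after plating, then receive compound plus 17beta-estradiol and incubate 18 hr at 37C.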

A short description of assay [5]: qHTS assay to identify small molecule antagonists of the estrogen receptor alpha (ER-alpha) signaling pathway - cell viability counter screen (AID 743074; calls by dose curve;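 further: HEK293 cells carrying ER-alpha-UAS-bla reporter stimulated with 17beta-estradiol; nearly all actives have a fitted effect of over 45% in size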).
The target in assay [6] is Estrogen receptor (Homo sapiens) (UniProt P03372). In words: qHTS assay to identify small molecule agonists of the estrogen receptor alpha (ER-alpha) signaling pathway (AID 743075; calls by dose curve;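 further: HEK293 GripTite cells with ER-alpha and UAS-driven beta-lactamase reporter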).
Assay [7] shares this target. Briefly: qHTS assay to identify small molecule agonists of the estrogen receptor alpha (ER-alpha) signaling pathway using the BG1 cell line (AID 743079). Further: nearly all actives have a fitted effect of over 20% in size.
Assay [8] is described as follows: qHTS assay to identify small molecule antagonists of the estrogen receptor alpha (ER-alpha) signaling pathway using the BG1 cell line - cell viability counter screen (AID 743081).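 Further: compound given together with 17beta-estradiol as the ER stimulus; series mostly up to about 70 µM; nearly all actives have a fitted effect of over 45% in size.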
The next assay addresses Aromatase (Homo sapiens) (UniProt P11511). In words: qHTS assay to identify aromatase inhibitors (AID 743083). Further: series mostly up to about 70 µM; nearly all actives have a fitted effect of over 55% in size.
The nature of assay [9]: qHTS assay to identify aromatase inhibitors - cell viability counter screen (AID 743084).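 Further: cells stimulated with testosterone during compound exposure; nearly all actives have a fitted effect of over 55% in size.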 Further: potency means the concentration at half of the fitted maximal effect.
The target in assay [10] is Aryl hydrocarbon receptor (Homo sapiens) (UniProt P35869). Briefly: qHTS assay to identify small molecule that activate the aryl hydrocarbon receptor (AhR) signaling pathway (AID 743085).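 Further: HG2L7.5c1 human HepG2 liver cells with stably integrated DRE-driven firefly reporter; series mostly up to about 70 µM; nearly all actives have a fitted effect of over 15% in size.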 A digest of the protocol:
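HepG2 cells stably carrying a 20-DRE firefly luciferase reporter (HG2L7.5c1) treated with compound for 24 hr at 37C. Luciferase read by ONE-Glo luminescence, with CellTiter-Fluor viability read first.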

A short description of assay [11]: qHTS assay to identify small molecule that activate the aryl hydrocarbon receptor (AhR) signaling pathway - cell viability counter screen (AID 743086).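 Further: HepG2 liver cells carrying the AhR DRE luciferase reporter; series mostly up to about 70 µM; nearly all actives have a fitted effect of over 45% in size.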 A digest of the protocol:
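HepG2-AhR-luc (HG2L7.5c1) cells, 4000/well, treated 24 h at 37 C with compound; viability measured as CellTiter-Fluor fluorescence after 30 min in the same wells as the luciferase read.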

In assay [12] the target is Peroxisome proliferator-activated receptor gamma (Homo sapiens) (UniProt P37231). In words: qHTS assay to identify small molecule agonists of the peroxisome proliferator-activated receptor gamma (PPARg) signaling pathway (AID 743094; active means well fitted activation curve with a large enough effect in the signal ratio in the repeat runs, not every such curve was filed as active; the % refers to the signal ratio). A digest of the protocol: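 HEK293H PPARg-bla cells, 5 h settle at 37C/5% CO2; compound (DMSO) 17 h, 37C; B/G FRET substrate 1 h RT; fluorescence intensity read-out. qHTS format.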

The nature of assay [13]: qHTS assay to identify small molecule antagonists of the peroxisome proliferator-activated receptor gamma (PPARg) signaling pathway - cell viability counter screen (AID 743194). Further: nearly all actives have a fitted effect of over 55% in size. A digest of the protocol:
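Cytotoxicity counter screen in PPARg-bla HEK293H cells, same wells as reporter assay. Compounds plus 50 nM rosiglitazone (final) for 17 h at 37 C, then viability read by CellTiter-Glo luminescence.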

Assay [14] can be described thus: qHTS assay for small molecule agonists of the antioxidant response element (ARE) signaling pathway - cell viability counter screen (AID 743203; calls by dose curve; further: nearly all actives have a fitted effect of over 55% in size). A digest of the protocol:
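Luminescence read-out (CellTiter-Glo, 30 min at room temperature) measured cell viability in the same wells as the ARE beta-lactamase reporter. HepG2 ARE-bla cells were treated with compounds for 16 hrs at 37C/5% CO2.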

Assay [15] can be described thus: qHTS assay for small molecule activators of the heat shock response signaling pathway - cell viability counter screen (AID 743209). Further: nearly all actives have a fitted effect of over 50% in size. A digest of the protocol: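 HSE-bla HeLa; 1500 cells/well; overnight 37 C, 5% CO2; compound 5 h 37 C; LiveBLAzer B/G substrate 2.5 h RT; CellTiter-Glo 30 min RT; luminescence.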
A short description of assay [16]: qHTS assay for small molecule activators of the heat shock response signaling pathway (AID 743210; active means well fitted activation curve with a large enough effect in the signal ratio in the repeat runs, with a control signal flat, not every such curve was filed as active; the % refers to the signal ratio;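 further: HeLa cells with beta-lactamase reporter driven by heat shock elements; series mostly up to about 63 µM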). In outline:
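Beta-lactamase reporter read-out: FRET substrate fluorescence after 2.5 h at RT, following 5 h compound treatment at 37 C of HeLa cells carrying HSE-driven bla reporter; quantitative HTS format.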

Assay [17] can be described thus: qHTS assay to identify small molecule antagonists of the estrogen receptor alpha (ER-alpha) signaling pathway using the BG1 cell line (AID 743080; calls by dose curve;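 further: BG1 cells stimulated with 17beta-estradiol alongside compound; series mostly up to about 70 µM; nearly all actives have a fitted effect of over 25% in size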). A digest of the protocol:
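Luminescence from a 4×ERE-luciferase reporter in BG1-Luc-4E2 cells served as read-out. Cells, pre-cultured 5 days in stripped-serum phenol-red-free medium, were exposed to compound with 17beta-estradiol co-stimulation for 21.5 h at 37 C.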

Assay [18] deals with Peroxisome proliferator-activated receptor gamma (Homo sapiens) (UniProt P37231). In words: qHTS assay to identify small molecule antagonists of the peroxisome proliferator-activated receptor gamma (PPARg) signaling pathway (AID 743191; calls by dose curve; further: series mostly up to about 63 µM; nearly all actives have a fitted effect of over 30% in size). In outline: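 GeneBLAzer PPARg UAS-bla HEK293H cells, 5 h post-plating, exposed to compounds 17 h at 37C. LiveBLAzer B/G FRET substrate added for 1 h at room temperature; beta-lactamase reporter read by fluorescence intensity.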

Assay [19] can be described thus: qHTS assay for small molecule agonists of the antioxidant response element (ARE) signaling pathway (AID 743202; active means well fitted activation curve with a large enough effect in the signal ratio in the repeat runs, not every such curve was filed as active; the % refers to the signal ratio). A digest of the protocol: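 HepG2 ARE-bla reporter line, 2,000 cells/well; 5 h preincubation 37 C/5% CO2; compound (DMSO) 16 h 37 C; B/G FRET substrate 2 h RT; fluorescence intensity.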

Chain of Estrogen receptor (Homo sapiens) (P03372 whole entry, looked up): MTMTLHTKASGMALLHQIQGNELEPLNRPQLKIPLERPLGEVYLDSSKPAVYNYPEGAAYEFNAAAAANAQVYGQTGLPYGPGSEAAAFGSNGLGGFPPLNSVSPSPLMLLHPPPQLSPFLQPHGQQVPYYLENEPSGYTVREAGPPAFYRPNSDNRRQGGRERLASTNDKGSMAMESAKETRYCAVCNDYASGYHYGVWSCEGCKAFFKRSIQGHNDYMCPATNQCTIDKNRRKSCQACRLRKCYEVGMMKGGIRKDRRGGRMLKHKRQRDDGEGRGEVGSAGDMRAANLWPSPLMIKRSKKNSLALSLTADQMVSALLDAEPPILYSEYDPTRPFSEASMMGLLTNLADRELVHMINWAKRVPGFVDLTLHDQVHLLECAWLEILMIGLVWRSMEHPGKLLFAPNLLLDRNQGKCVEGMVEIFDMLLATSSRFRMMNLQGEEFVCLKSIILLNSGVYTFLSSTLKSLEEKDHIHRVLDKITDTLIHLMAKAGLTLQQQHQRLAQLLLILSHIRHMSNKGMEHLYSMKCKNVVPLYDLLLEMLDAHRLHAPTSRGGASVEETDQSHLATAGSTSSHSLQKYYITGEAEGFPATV
Chain of Aryl hydrocarbon receptor (Homo sapiens) (P35869 whole entry, looked up): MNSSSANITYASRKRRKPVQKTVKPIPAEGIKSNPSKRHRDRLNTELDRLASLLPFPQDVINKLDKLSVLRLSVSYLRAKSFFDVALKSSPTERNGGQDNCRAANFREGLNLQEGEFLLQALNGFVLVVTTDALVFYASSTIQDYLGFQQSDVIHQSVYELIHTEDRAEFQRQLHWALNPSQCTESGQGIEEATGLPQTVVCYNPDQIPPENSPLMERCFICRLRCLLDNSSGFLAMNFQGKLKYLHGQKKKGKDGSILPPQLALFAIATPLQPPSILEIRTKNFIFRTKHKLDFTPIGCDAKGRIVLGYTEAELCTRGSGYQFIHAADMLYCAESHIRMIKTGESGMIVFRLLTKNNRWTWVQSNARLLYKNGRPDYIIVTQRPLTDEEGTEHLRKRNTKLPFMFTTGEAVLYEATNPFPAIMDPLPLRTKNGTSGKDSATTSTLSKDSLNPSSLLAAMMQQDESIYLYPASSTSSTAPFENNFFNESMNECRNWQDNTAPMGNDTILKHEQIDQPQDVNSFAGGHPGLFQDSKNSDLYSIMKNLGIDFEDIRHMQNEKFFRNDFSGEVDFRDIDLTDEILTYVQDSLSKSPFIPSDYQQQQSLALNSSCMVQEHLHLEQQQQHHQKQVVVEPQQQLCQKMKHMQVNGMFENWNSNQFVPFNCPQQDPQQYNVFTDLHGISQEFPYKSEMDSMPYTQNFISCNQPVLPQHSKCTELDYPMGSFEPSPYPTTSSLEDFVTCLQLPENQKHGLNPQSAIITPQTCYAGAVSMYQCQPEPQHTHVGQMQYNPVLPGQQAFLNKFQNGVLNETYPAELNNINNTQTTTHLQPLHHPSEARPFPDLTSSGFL
Chain of Peroxisome proliferator-activated receptor gamma (Homo sapiens) (P37231 whole entry, looked up): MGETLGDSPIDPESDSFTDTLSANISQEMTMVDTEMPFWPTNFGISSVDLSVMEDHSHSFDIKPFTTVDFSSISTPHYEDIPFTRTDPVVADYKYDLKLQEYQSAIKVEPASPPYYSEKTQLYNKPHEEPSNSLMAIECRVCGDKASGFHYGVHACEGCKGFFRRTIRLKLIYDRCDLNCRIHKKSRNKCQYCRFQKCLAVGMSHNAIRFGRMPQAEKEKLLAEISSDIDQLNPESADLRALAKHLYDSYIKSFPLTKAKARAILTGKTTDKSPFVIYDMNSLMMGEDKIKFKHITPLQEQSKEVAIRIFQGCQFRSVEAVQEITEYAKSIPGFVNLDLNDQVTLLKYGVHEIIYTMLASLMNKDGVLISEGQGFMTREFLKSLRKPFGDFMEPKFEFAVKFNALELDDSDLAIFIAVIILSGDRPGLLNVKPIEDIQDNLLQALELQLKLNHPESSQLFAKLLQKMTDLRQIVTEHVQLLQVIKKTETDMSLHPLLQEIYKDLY
Chain of Aromatase (Homo sapiens) (P11511 whole entry, looked up): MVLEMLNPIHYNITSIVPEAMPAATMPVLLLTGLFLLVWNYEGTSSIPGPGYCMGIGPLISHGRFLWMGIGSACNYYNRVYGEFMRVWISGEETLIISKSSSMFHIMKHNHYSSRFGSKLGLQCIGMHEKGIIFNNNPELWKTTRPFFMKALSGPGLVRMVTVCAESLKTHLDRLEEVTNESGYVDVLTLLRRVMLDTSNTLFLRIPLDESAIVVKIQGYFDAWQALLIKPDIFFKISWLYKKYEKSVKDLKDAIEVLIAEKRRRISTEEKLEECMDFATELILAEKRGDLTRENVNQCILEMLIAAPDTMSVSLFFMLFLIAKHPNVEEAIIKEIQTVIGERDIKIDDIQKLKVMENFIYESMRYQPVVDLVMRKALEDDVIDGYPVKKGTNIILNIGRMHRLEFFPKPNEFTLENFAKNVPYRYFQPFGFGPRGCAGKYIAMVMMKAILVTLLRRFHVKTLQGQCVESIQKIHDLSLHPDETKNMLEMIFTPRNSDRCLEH

For the compound `ClC1=C(Cl)C1(Cl)Cl`, the Potency result in assay [1], in assay [2], in assay [3], in [4], in assay [5] and in [6] was “inactive” in each case. Moreover, the Potency entry (in assay [7]; in assay [8]; in the assay with Aromatase (Homo sapiens); in assay [9]; in [10]; in [11]) was “inactive” in each case. For the same compound, the Potency result in assay [13], in [14], in assay [15] and in assay [16] was “inactive” throughout. Further, in [12], the call was inactive.
`Nc1ccc(NC(=O)c2ccc(N)cc2)cc1`: the Potency entry in assay [1], in assay [2], in assay [3], in [4], in [5] and in assay [6] was “inactive” in each case. For the same compound, the Potency result in [7], in assay [17], in assay [8], in [10], in [11] and in [18] was “inactive” in each case. Besides, the Potency entry in [13], in assay [14] and in assay [15] was “inactive” throughout. Also, the Potency in assay [9] is 54.5 µM (active). Also, the outcome in [12] was inactive.
In the case of `CCOCCC(=O)OCC`, the Potency entry in assay [1], in assay [2], in [3], in [4], in assay [5] and in [6] was “inactive” each time. Further, the Potency entry (in assay [7]; in assay [8]; with Aromatase (Homo sapiens); in assay [9]; in assay [10]; in assay [11]) was “inactive” throughout. The Potency result in assay [18], in [13], in [19], in assay [14] and in [15] was “inactive” throughout. Further, in [12], the outcome was inactive.
In the case of `COc1cc(S(=O)(=O)Nc2ccccc2)c(OC)cc1N`, the Potency result in assay [1], in [2], in assay [3], in assay [4], in assay [6] and in assay [7] was “inactive” each time. Further, the Potency entry (in [17]; in assay [8]; with Aromatase (Homo sapiens); in assay [9]; in assay [10]; in assay [11]) was “inactive” in each case. Besides, the Potency result in [18], in [13] and in assay [15] was “inactive” in each case. Besides, in assay [12], the compound was classed as inactive.
For the compound `CCCCCCOC(=O)CCCCC`, the Potency result (in [1]; in [2]; in assay [3]; in assay [5]; in assay [8]; with Aromatase (Homo sapiens)) was “inactive” each time. In addition, the Potency result in assay [9], in assay [10], in assay [11], in assay [18], in [13] and in [19] was “inactive” throughout. The Potency result in assay [14] and in assay [15] was “inactive” each time. The call in assay [12] was inactive.
Take `CCCCCCC(O)CCOC(C)=O` (stereo not given): the Potency result in assay [1], in [2], in assay [3], in assay [4], in [5] and in assay [6] was “inactive” in each case. The Potency result (in [7]; in [8]; with Aromatase (Homo sapiens); in assay [9]; in [10]; in assay [11]) was “inactive” each time. The Potency entry in assay [13], in assay [14], in assay [15] and in [16] was “inactive” in each case. In assay [12], the result was inactive.
Regarding `CN(C)CC/C=C1\c2ccccc2Sc2ccc(Cl)cc21`, the Potency in assay [1] and in [2] was 11.9 µM (active) throughout. In addition, the Potency entry in assay [3], in assay [5], in assay [6], in [7], in assay [17] and in assay [8] was “inactive” in each case. For the same compound, the Potency result in assay [10], in assay [15] and in assay [16] was “inactive” throughout. In assay [12], the result was inactive.
`C=CCOC(=O)COCCC(C)C`: the Potency result in assay [1], in assay [2], in assay [3], in assay [4], in [5] and in [6] was “inactive” throughout. Also, the Potency result (in assay [7]; in assay [8]; with Aromatase (Homo sapiens); in [10]; in assay [11]; in [13]) was “inactive” in each case. The Potency result in [14], in assay [15] and in assay [16] was “inactive” throughout. The outcome in assay [12] was inactive.
Regarding `CC(C)(O)CCc1ccccc1`, the Potency entry in assay [1], in assay [2], in assay [3], in [4], in assay [5] and in [6] was “inactive” each time. For the same compound, the Potency entry (in assay [7]; in [8]; in the assay with Aromatase (Homo sapiens); in assay [9]; in assay [11]; in [18]) was “inactive” each time. For the same compound, the Potency entry in assay [13], in assay [19], in assay [14], in assay [15] and in [16] was “inactive” each time.
